From PubChem BioAssay (NCI)
About 83,000 compounds went through this panel and 20% of them were active in at least one assay; those are over-represented in the sample as a whole.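 Cells were grown in 96-well plates and exposed to the test compound at a single concentration for 48 hours; results are reported as percent growth, with values below 10 considered active.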 A number with no mark means an inactive call. Active and inactive are the calls of the source.

These molecules were tested on NCI-H226 lung (assay: NCI-60 one-dose screen, 48 h (100 = growth as untreated, 0 = no growth, -100 = all killed)). Settings: 10 µM unless noted.
For `Cc1c(C(=O)NC(Cc2ccccc2)C(O)C(=O)NCc2ccc(F)cc2)[nH]c2ccccc2c1=O` (centres undefined), the growth was 105%. In the case of `Cc1cc(C(=O)c2ccccc2)c(C)c2c1[nH]c1ccc(Cl)cc12`, the growth is reported as 50.6%. Work on `COc1ccc(C(=O)/C=C/c2c(C(F)(F)F)nc3sccn23)cc1OC` yielded a growth of 53.5%. `O=Cc1c[nH]c2ccc(-c3csc4ccccc34)cc12` was tested, and the growth was 73.8%. For `Cc1ccc(/C=C/c2c(C(=O)/C=C/c3ccc(C(F)(F)F)cc3)c(C)nc3ccccc23)cc1`, the growth was -46.1% (active). `N#CC1=C(/N=C/c2ccccc2)Oc2c(ccc3ccccc23)C1c1ccccc1` (centres undefined) showed a growth of 52.9%. Work on `O=C(NCCc1ccc(O)c(O)c1)C12CC3CC(CC(C3)C1)C2` yielded a growth of 93.7%. `Cc1cc(=O)[nH]c(N=Nc2c(O)[nH]c3ccccc23)n1` gave a growth of 97.9%. Molecule `COc1ccc2oc3c(C)c4c(c(C)c3c2c1)C(=O)N(Cc1ccccc1)C4=O` has a growth of 90.1%. In the case of `COc1ccc2[nH]c(O)c(/C=c3/cc4c(c(-c5cc(OC)c(OC)c(OC)c5)n3)=Nc3ccccc3-4)c2c1`, the growth is reported as 67.1%. For `CC(=O)c1nc(Nc2ccc(C)cc2)sc1C`, the growth was 81.7%. Molecule `COc1ccc(N=C(c2ccccc2)C2C(=O)c3ccccc3C2=O)cc1` has a growth of 96.8%. Molecule `CCCCc1ccc(Nc2ccc(Nc3ccc(CCCC)cc3S(=O)(=O)O)c3c2C(=O)c2ccccc2C3=O)c(S(=O)(=O)O)c1` has a growth of 79.7%. `Cc1nn(-c2ccccc2)c2nc3c(c(-c4ccc(Cl)cc4)c12)CNC1(CCSCC1)N3` gave a growth of 81.2%.
